Measured values from PMC4336329 (PLoS ONE, 2015).
Among all 310,000 compounds or so, about 14,000 (4.5%) showed an effect of 50% or more. The effect is printed as a negative number. The entries come from a sample that favours strong results as a whole.

Target: human ether-à-go-go-related gene (hERG) potassium channel (human, UniProt Q12809)
Test: primary screen, population patch clamp on CHO cells stably expressing hERG; higher = less effect of the substance
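Also: peak tail current of the secondary pulse compared with the same well before compound.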

Chain of human ether-à-go-go-related gene (hERG) potassium channel (Q12809 whole entry, looked up): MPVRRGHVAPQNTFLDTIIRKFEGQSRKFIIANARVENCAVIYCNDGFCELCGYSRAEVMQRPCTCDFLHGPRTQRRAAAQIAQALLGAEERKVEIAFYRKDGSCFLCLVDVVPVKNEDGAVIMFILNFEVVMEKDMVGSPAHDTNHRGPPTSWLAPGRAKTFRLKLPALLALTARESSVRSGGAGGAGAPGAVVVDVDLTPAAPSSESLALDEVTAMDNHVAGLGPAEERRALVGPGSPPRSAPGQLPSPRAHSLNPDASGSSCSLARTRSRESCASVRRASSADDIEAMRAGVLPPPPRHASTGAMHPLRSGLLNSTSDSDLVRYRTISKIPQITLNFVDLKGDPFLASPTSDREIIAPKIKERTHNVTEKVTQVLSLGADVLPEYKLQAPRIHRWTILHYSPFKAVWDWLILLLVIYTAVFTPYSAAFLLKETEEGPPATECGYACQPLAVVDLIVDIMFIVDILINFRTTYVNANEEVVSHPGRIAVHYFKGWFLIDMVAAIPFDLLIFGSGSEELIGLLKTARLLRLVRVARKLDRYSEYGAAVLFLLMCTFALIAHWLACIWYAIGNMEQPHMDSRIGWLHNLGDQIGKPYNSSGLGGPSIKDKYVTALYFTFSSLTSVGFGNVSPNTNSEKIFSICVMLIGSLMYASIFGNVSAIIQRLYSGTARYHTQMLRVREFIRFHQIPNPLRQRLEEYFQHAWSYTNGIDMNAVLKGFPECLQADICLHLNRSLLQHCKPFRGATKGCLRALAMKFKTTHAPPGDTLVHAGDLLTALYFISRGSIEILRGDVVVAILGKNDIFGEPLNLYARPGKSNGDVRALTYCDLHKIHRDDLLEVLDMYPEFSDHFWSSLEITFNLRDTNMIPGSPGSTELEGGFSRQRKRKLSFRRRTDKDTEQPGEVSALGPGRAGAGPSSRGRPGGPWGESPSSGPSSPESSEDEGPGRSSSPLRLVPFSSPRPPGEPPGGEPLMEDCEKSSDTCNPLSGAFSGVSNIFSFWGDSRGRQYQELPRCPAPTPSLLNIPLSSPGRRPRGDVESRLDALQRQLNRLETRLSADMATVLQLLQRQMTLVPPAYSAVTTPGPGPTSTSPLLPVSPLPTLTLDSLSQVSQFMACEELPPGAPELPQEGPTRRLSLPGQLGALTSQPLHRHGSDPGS

Row | Compound | hERG current change (%, negative = inhibition) at 10uM [%]
1 | CCCN1C2=C(C(=O)CCC2)C(c2ccc(O)c(Br)c2)C2=C1CCCC2=O | -18.1
2 | CCOC(=O)CC(=O)Nc1c(C)cc(C)cc1C | 4.74
3 | COc1ccc(OC)c(NC(=O)C2CC(=O)N(c3ccc(Br)cc3)C2)c1 (stereo not shown) | -33.6
4 | O=c1c2ccccc2nc(SCc2nc3ccccc3s2)n1CCCO | -4.88
5 | COc1cc(-c2noc(C)c2C#Cc2nccn2C)cc(OC)c1OC | -53.4
6 | COCc1[nH]nc2c1C(C1C=CCCC1)C(C#N)=C(N)O2 (stereo not shown) | -8.37
7 | CCc1ccc2c(c1)cc(C)c1nnc(SCC(=O)Nc3cc(OC)c(OC)cc3C(=O)O)n12 | 5.98
8 | Cc1ccc(OCCN2CCN(C)CC2)c([N+](=O)[O-])c1.O=C(O)C(=O)O | 6
9 | CCOC(=O)N1CCc2c(sc(NC(=O)CN3CCN(C)CC3)c2C(=O)Nc2ccccc2)C1 | -77.2
10 | CC(Oc1ccccc1)C(=O)N1CCC2(CC1)CC(=O)c1ccccc1O2 (stereo not shown) | -65.7
11 | CCCCOc1ccc(C(=O)NCC(=O)N(C)CC(=O)Nc2ccc(N3CCOCC3)cc2)cc1 | -27.4
12 | O=[N+]([O-])c1ccc(Oc2ccc(Oc3ccc(C(F)(F)F)cn3)cc2)nc1 | -1.44
13 | CC(=O)n1cc([C@@H]2C=C(C(=O)NCc3ccccc3)O[C@H](OCc3ccc(CO)cc3)C2)c2ccccc21 | -26.6
14 | O=C(O)/C=C\C(=O)O.c1ccc2c(c1)CC1CNCc3cccc(c31)S2 (stereo not shown) | -49.5
15 | CCc1ccc(-c2cc(C)no2)cc1S(=O)(=O)NCCCN1CCN(c2ccccc2)CC1 | 1.91
16 | COC(=O)c1ccccc1OCCCN(C)C.O=C(O)C(=O)O | -17.4
17 | COc1ccc(OC)c(NC(=O)CSc2ccc(-c3cccnc3)nn2)c1 | -17.6
18 | C(=N\Nc1nc(-c2ccccc2)cs1)/c1cccnc1 | -59.5
19 | O=C1C2CCCN2C(=O)N1CCCCN1CCN(c2cccc(C(F)(F)F)c2)CC1 (stereo not shown) | -60.9
20 | O=[N+]([O-])c1ccccc1-c1cc(-c2ccccc2)cc(-c2ccccc2)[n+]1Cc1ccccc1Cl.[O-][Cl+3]([O-])([O-])[O-] | -78.7
21 | O=C(CCCNC(=O)/C(=C/c1ccc(Br)cc1)NC(=O)c1ccccc1)OCc1ccccc1 | -38.8
22 | COc1cc(Cl)ccc1OCc1cc(C(=O)N(C)CCc2c(C)n[nH]c2C)no1 | -19.5
23 | CCOC(=O)Cc1csc(NC(=O)c2cc(=O)c3ccccc3o2)n1 | -12.3

Row | Compound | hERG current change (%, negative = inhibition) at 10uM [%]
24 | COCCn1c(SCC(=O)N(C)C2CCS(=O)(=O)C2)nc2ccccc2c1=O (stereo not shown) | -12.1
25 | O=S(=O)(/C=C/c1ccccc1)N1CCOCC1 | 7.65
26 | O=C(CCN1CCCCC1)NCC(=O)Nc1ccc(Br)cc1C(=O)c1ccccc1 | -77.6
27 | COc1cc(/C=C/c2cc[n+](C)cc2)ccc1OCC(=O)Nc1ccc(Cl)c(Cl)c1.[I-] | -5.84
28 | CC(C)(C)c1ccc(C(=O)NCCCNC(=O)c2cccnc2)cc1 | 11.7
29 | CCOCCCNC(=O)c1cc2c(=O)n3ccccc3nc2s1 | -7.05
30 | O=C(CN(Cc1ccccc1)C(=O)c1csnn1)NCCc1ccccc1 | -18.9
31 | CCOc1ccccc1CNC(=O)c1ccc2nc(N3CCOCC3)sc2c1 | -47.5
32 | CN1CCC(NC(=O)Cc2c(F)cccc2Cl)CC1 | -1.52
33 | c1ccc(-c2oc3ncnc(NCCN4CCOCC4)c3c2-c2ccccc2)cc1 | -21.3
34 | COc1ccc(-n2cc(-c3ccccc3)[n+]3c2CCCCC3)cc1.[Br-] | -19.3
35 | CC1CN(c2ccc(C(F)(F)F)cc2[N+](=O)[O-])CCN1S(C)(=O)=O (stereo not shown) | -56.9
36 | O=c1[nH]cc(S(=O)(=O)N2CCOCC2)c(=O)[nH]1 | -7.17
37 | Cc1cc(C(=O)NNC(=O)c2cccc([N+](=O)[O-])c2)n[nH]1 | 18.9
38 | Cc1cc(C)nc(/N=C(\N)N2CCCCCC2)n1 | -3.86
39 | Cc1[nH]c2ccccc2c1C(=O)CN1CCN(C/C=C/c2ccccc2)CC1 | -73.4
40 | O=C(Nc1ccc(F)cc1)C1CCN(S(=O)(=O)c2cccs2)CC1 | -24.4
41 | O=CN1CCN(C(=O)Cc2ccc([N+](=O)[O-])cc2)CC1 | -25.6
42 | CCOc1ccc(S(=O)(=O)N2CCC(C(=O)NCc3ccccn3)CC2)cc1 | -25.9
43 | O=C(NC(=S)Nc1ccccc1N1CCCCC1)c1cccs1 | 6.21
44 | Cc1cccc(CSc2ccc3nnc(-c4cccnc4)n3n2)c1 | -66.5
45 | NC(=O)c1cc([N+](=O)[O-])ccc1NCc1cnccn1 | -12.9
46 | O=C(CCc1nc2cccnc2n1Cc1ccccc1)NCCc1ccc(Cl)cc1 | -78.6

Row | Compound | hERG current change (%, negative = inhibition) at 10uM [%]
47 | CCCOC(=O)c1ccc(NC(=O)c2ccccc2OC)cc1 | 4.44
48 | CCN(CC)S(=O)(=O)c1ccc(-c2nnc(SCC(C)=O)o2)cc1 | -8.48
49 | CCCCn1c(SCC(=O)Nc2cc(NC(=O)c3ccco3)ccc2C)nc2ccccc2c1=O | -8.62
50 | Clc1ccccc1OCCCCN1CCNCC1.O=C(O)C(=O)O | 12.7
51 | Cc1cccc(CSc2nc3c(cc2C#N)CN(C)CC3)c1 | -71.2
52 | COc1ccc(Cl)cc1NC(=S)N(Cc1cccnc1)Cc1ccco1 | -73.8
53 | CCN(CC)c1cccc(OCC(=O)N(C)CCC#N)c1 | 18.9
54 | Cc1c(C)c2ccc(OC(C)C(=O)NC3CCN(Cc4ccccc4)CC3)cc2oc1=O (stereo not shown) | -54.2
55 | COC(=O)C1=C(c2ccc(F)cc2OCc2ccccc2)C[C@@H]2CC[C@H]1N2C(=O)NCCCc1ccccc1 | 4.96
56 | COc1ccccc1CN1CC(C(=O)N(C)CCOc2ccccc2)CCC1=O (stereo not shown) | -9.29
57 | Cc1onc(-c2c(Cl)cccc2Cl)c1C(=O)NCCCN1CCOCC1 | 3.09
58 | COc1ccc(NC(=O)CSc2nc3ccccc3c(=O)n2Cc2cccs2)c(OC)c1 | -6.23
59 | NNC(=O)c1ccc(Cn2cc(Cl)cn2)o1 | 15.6
60 | c1ccc(CN=C2NN=C(c3cc4ccccc4o3)CS2)cc1 | -16.3
61 | CCOC(=O)N1CCC(NC(=O)CN(c2ccc(C(C)C)cc2)S(=O)(=O)c2c(C)nn(C)c2C)CC1 | -10.3
62 | O=C(Nc1ccccc1N1CCCC1)c1cc(S(=O)(=O)N2CCOCC2)ccc1Cl | -34.5
63 | N/C(=N\OC(=O)c1ccccc1Br)c1ccc([N+](=O)[O-])cc1 | -14.4
64 | COc1ccc(NC(=O)c2cc(-c3ccc(C)o3)nc3ccccc23)c(OC)c1 | 14.9
65 | COc1ccc(-n2c(SCC(=O)Nc3ccccc3)nc3c(c2=O)SCC3)cc1 | -18.7
66 | COC(=O)c1ccccc1NC(=O)NC1CCN(Cc2ccccc2)CC1 | -31.1
67 | O=c1[nH]c(CN2CCN(S(=O)(=O)/C=C/c3ccccc3)CC2)nc2cc(Cl)ccc12 | -65.8
68 | CCCCCCCCN1[C@@H](CC(=O)OC)c2cc(C(F)(F)F)ccc2S1(=O)=O | 1.99
69 | c1ccc(SCc2cn3cccnc3n2)nc1 | 15.1

Row | Compound | hERG current change (%, negative = inhibition) at 10uM [%]
70 | CCCC12CN3CCN(CC(C3)/C1=N\NC(=O)c1ccc(C(C)(C)C)cc1)C2 | -14.4
71 | Cc1nn(-c2ccccc2)c(C)c1/C=N/NC(=O)CSc1nnc(SCc2cccc3ccccc23)s1 | 6.33
72 | O=C(CSc1ccccc1)N[C@@H](Cc1ccccc1)C(=O)O | 13.7
73 | COc1ccccc1C(=O)OCC(=O)Nc1ccc(OC(F)F)cc1 | -32.2
74 | C1CCCCC1.OCCN1CCN(C2Cc3cc(Cl)ccc3Sc3ccc(Cl)cc32)CC1 (stereo not shown) | 9.86
75 | CCCN(CC(=O)Nc1ccccc1OC)C(=O)c1cc(-c2cccs2)nn1-c1ccccc1 | -9.02
76 | Cc1ccc(-n2[nH]c(C)c(C=Nc3ccc(S(=O)(=O)Nc4nccs4)cc3)c2=O)c(C)c1 | -35
77 | O=C(Nc1ccc2c(c1)OC1(CCCC1)O2)C1CC1 | 3.79
78 | Cc1cc(N/N=C/c2ccc([N+](=O)[O-])o2)nc2ccccc12 | 1.15
79 | O=C(NCc1ccccc1)c1ccc2nc(N3CCOCC3)sc2c1 | -5.89
80 | CC(CCc1ccc(O)cc1)N1CCC(Oc2ccc(C(=O)N3CCCC3)cc2)CC1 (stereo not shown) | -55.7
81 | COc1ccc(OCCNC(=S)Nc2cccc3ccccc23)cc1 | 3.79
82 | Cc1nc2c(cnn2-c2ccccc2)c(=O)n1/N=C/c1ccccc1 | 11.9
83 | O=C(NCc1ccco1)Nc1ccc2nsnc2c1 | 10.7
84 | CCc1c(C#N)sc(C(N)=O)c1CC | 13.3
85 | N#CC1(NC(=O)CN2C(=O)NC3(CCCCCC3)C2=O)CCCCC1 | -0.951
86 | Fc1ccc(C2CC(c3ccccc3)Nc3ncnn32)cc1 (stereo not shown) | -45.9
87 | CC(C)(C)c1nnc(NC(=O)CCS(=O)(=O)c2ccccc2)s1 | 5.03
88 | CC(C)CC(c1nnnn1Cc1ccccc1)N1CCN(C(=O)c2ccco2)CC1 (stereo not shown) | -63.4
89 | COc1ccc(C(=O)N(C)CCCC2CCCC2)cc1OC1CCN(C(C)C)CC1 | -68.4
90 | Cc1cc(OCC(=O)NCc2ccncc2)c2c(C)cc(=O)oc2c1 | -30.1
91 | Cc1cc(OCC(=O)Nc2c(C)n(C)n(-c3ccccc3)c2=O)ccc1[N+](=O)[O-] | -23.5
